Compound activity (PubChem BioAssay)
NSD2 block: inhibitors of human NSD2 methyltransferase; O96028; NSD2-SET H3K36me1 DELFIA fluorescence, biochemical; inhibition, % at 12.5 µM; hit rate 0.07% among 44,000; in the data active means inhibition above about 54%, passing the limit was not always enough;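 further: inhibitors reduce the monomethyl H3K36 fluorescence signal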
Of the large screens only hits and unclear results are named; the others gave an inactive call. This is one part of a sample in which hits are shown more often than they occur.

CC1=CC(=O)OC1(O)CCC(C)CC(=O)O (centres undefined)	NSD2 block 74.8
CC(C)(C)c1csc(-c2sccc2CS(=O)(=O)c2ccc(Cl)cc2)n1	none
COC(=O)C1=CO[C@@H](O[C@@H]2O[C@H](CO)[C@@H](O)[C@H](O)[C@H]2O)[C@H]2[C@@H]1C=CC21C=C([C@H](C)OC(=O)/C=C/c2ccc(O)cc2)C(=O)O1 (some centres undefined)	NSD2 block 76.1
CC(=O)OC/C=C(\CO)CC/C=C(\C)CC/C=C(\CC/C=C(\C)COC(C)=O)C(=O)O	none
CC/C=C/c1ccc(C)cc1CCCCCC(=O)O	none
NNC(=O)c1ccccc1O	none
C/C(=C\CC(C)(C)CCC(=O)c1ccoc1)C(=O)O	none
CCC(=O)c1c(OCC(N)=O)ccc2c(C)cc(=O)oc12	none
C=CCSc1n[nH]c(-c2ccc(C(F)(F)F)cc2)n1	none
CCCOc1ccc2oc(=O)c3c(c2c1)CCCN3C(=O)CN(C)c1ccc(C)cc1	none
CC(CC[C@]1(C)C2CCC=C(CO)[C@]2(C)CC[C@H]1C)CC(=O)O (some centres undefined)	none
CC1OC(O[C@H]2[C@@H](O)C[C@@]3(C)C([C@H](O)C[C@]4(C)C3CC=C3[C@@H]5CC(C)(C)CC[C@]5(C(=O)OC5OC(C)C(OC6OCC(OC7OCC(O)C(OC8OCC(O)C(O)C8O)C7O)C(O)C6O)C(O)C5O)CC[C@]34C)[C@]2(C)CO)C(O)C(OC2OC(CO)C(O)C(O)C2O)C1O (some centres undefined)	none
Oc1c(C(Nc2ccccn2)c2cccc(OC3CCCC3)c2)ccc2cccnc12 (centres undefined)	none
[N-]=[N+]=NC[C@@H](Cc1ccccc1)NC(=O)Nc1ccccc1	none
CC1(C)CC[C@]2(C(=O)O[C@@H]3O[C@H](CO)[C@@H](O)[C@H](O)[C@H]3O)CC[C@]3(C)C(=CCC4[C@@]5(C)C[C@@H](O)[C@H](O)[C@@](C)(CO)C5[C@H](O)C[C@]43C)C2[C@@H]1O (some centres undefined)	NSD2 block 62.4
COc1c(O)cc2c(c1O)C(=O)OC(C)C2O (centres undefined)	none
CC(CC(N)=O)OC(=O)c1cc(Cl)cc(O)c1O (centres undefined)	none
c1ccc(N=C2SC(=NC3CCCCC3)C3=C2CCCC3)cc1	none
C=C[C@]1(C)CC[C@H]([C@H](C)C(=O)/C=C/C(C)(C)O)O1	none
O=C(N/N=C/c1ccc(B(O)O)cc1)c1ccccc1O	none
CC(C)=CCc1c(O[C@@H]2O[C@H](CO)[C@@H](O)[C@H](O)[C@H]2O)cc(O)c2c1O[C@H](c1ccc(O)cc1)CC2=O	NSD2 block 70.5
O=C(CCCCCC(=O)N/N=C/c1ccc([N+](=O)[O-])s1)NO	none
O=c1cc(-c2ccc(O[C@@H]3O[C@H](CO)[C@@H](O)[C@H](O)[C@H]3O)cc2)oc2cc(O)cc(O)c12	none
O/N=C/c1ccc(Cl)s1	none
COC(=O)C1=CO[C@@H](O[C@@H]2O[C@H](CO)[C@@H](O)[C@H](O)[C@H]2O)[C@H]2[C@@H]1C=CC21C=C([C@H](C)O)C(=O)O1 (some centres undefined)	none
COC(=O)Cn1nnc(-c2nnn(COC(C)=O)c2-c2ccccc2)c1-c1ccccc1	none
CC(C)N(C(=O)NC(=O)c1ccc(F)cc1F)C(C)C	none
COc1ccc(C(=O)On2c(-c3ccccc3)cc3ccccc32)cc1	none
O=C(O)CCCCCCC(=O)N/N=C/CCC1CCCCC1	none
COc1ccccc1NC(=O)c1cc2ccccc2c(C=Nc2ccc(NC(C)=O)cc2)c1O	none
O=S(=O)(Nc1ccc(O)c(Sc2nc3ccccc3s2)c1)c1ccccc1	none
Cc1nc2ccccn2c1-c1ccnc(SCC(=O)N(c2ccccc2)C2CCCCC2)n1	none
O=c1[nH]c2cc(Cl)ccc2c(-c2ccccc2)c1SC1=NCCS1	none
CC(C)CC1NC(=O)C(C)NC1=O (centres undefined)	none
